# Bioassay records: PubChem, National Center for Advancing Translational Sciences (NCATS)
# VDR inh – blocks the human vitamin D receptor; AID 504847; Potency, µM, usual class: inhibitors; VDR-SRC2-3 peptide fluorescence polarization, 2 h; P11473; 400,000 compounds, 0.93% hits
#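 Reagent solutions, kept cold and dark, are dispensed first; compounds are then pinned in at 23 nl, plates briefly spun, and incubated 2 h at ambient temperature. Inhibition of VDR–SRC2-3 peptide binding is read by fluorescence polarization.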
# ASM inhibitor – blocks human secretory acid sphingomyelinase; placental ASM, HMU-PC fluorogenic substrate, 60 min; Potency, µM (highest dose often 57.5 µM), hits mostly inhibitors; 340,000 compounds, 0.006% hits
# Target sequence (P17405 47-631 limits assumed): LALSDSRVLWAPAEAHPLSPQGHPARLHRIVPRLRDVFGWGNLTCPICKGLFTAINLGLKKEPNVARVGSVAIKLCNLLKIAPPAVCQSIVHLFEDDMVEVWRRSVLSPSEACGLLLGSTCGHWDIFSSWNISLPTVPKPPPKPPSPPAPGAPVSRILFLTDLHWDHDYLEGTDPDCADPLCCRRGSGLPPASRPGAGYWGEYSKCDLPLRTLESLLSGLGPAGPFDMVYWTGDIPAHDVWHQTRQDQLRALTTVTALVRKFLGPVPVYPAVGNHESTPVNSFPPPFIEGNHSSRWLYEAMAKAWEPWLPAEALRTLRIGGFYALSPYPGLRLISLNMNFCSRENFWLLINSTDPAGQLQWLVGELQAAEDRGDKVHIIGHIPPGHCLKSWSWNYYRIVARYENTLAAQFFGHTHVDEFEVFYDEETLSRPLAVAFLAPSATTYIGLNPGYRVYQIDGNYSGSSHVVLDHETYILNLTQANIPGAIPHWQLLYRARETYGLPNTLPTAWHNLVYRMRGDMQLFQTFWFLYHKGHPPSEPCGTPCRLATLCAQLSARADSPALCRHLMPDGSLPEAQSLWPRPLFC
#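 qHTS format. ASM enzyme prepared from human placenta hydrolyses the fluorogenic substrate HMU-PC0 (9 uM final) over 60 min at 37 °C after a 10 min compound preincubation.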
# Pin1 inh – blocks the human prolyl isomerase Pin1; Q13526; Pin1 FP peptide displacement, HiFluor488, 10 min; Potency, µM (series often up to 115 µM), most hits filed as inhibitors; 390,000 compounds, 0.009% hits; AID 504891; active = well fitted inhibition curve with a large enough effect in the polarisation, with a control signal flat, not every such curve was filed as active; inconclusive = small, poorly fitted or top-dose-only effect, or effect the other way, or a change in a side signal; inactive = no such curve, though single readings can be large or run the other way; the % refers to the polarisation
# PLK1 PBD inh – inhibitors of human PLK1 polo-box domain binding | P53350 | Plk1 PBD binding of FITC phosphopeptide, fluorescence polarization | Potency, µM, hits mostly inhibitors | 360,000 compounds, 2.8% hits; note: series mostly up to about 57 µM; nearly all actives have a fitted effect of over 65% in size
# TDP1 inh – inhibitors of human tyrosyl-DNA phosphodiesterase TDP1; recombinant TDP1, AlphaScreen DNA substrate cleavage; Q9NUW8; Potency, µM (top dose mostly 130 µM), usual class: inhibitors; AID 485290; 350,000 compounds, 0.28% hits; note: nearly all actives have a fitted effect of over 40% in size
#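 Recombinant E. coli-expressed Tdp1 (1 nM) preincubated with compound 15 min at RT, then 5'-biotin/3'-phosphotyrosine-FITC DNA substrate (15 nM) added for 5 min. AlphaScreen beads (10 ug/ml) added, 10 min RT; tyrosine-FITC cleavage read as signal loss.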
# Tb PFK inh – blocks T. brucei phosphofructokinase; T. brucei PFK, ADP-Glo luminescence; 330,000 compounds, 0.17% hits; AID 485367; Potency, µM (titrated, usually from 57.5 µM), actives largely listed as inhibitors; O15648; note: nearly all actives have a fitted effect of over 60% in size
#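 1.25 nM PFK with 0.5 mM F6P and 0.1 mM ATP in 0.1 M TEA pH 8.0, 5 mM MgCl2, incubated 45 min at room temperature; ADP measured by ADP-Glo luminescence; compounds titrated up to 57 uM.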
# Numbers stand for hits; 0 = inactive; ? = inconclusive; - = not tested or not shown; [ ] = remark or other dose. Sampled rows, rich in hits. Any-hit rate of the full collection: about 3.1%. Unless noted, calls come from the whole dose curve; as a rule, active = well fitted curve in the direction sought with a large enough effect; inconclusive = small, poorly fitted or top-dose-only effect, or another doubt; inactive = no such curve, though single readings can be large; an effect the other way counts as inactive or inconclusive.
SMILES,VDR inh,ASM inhibitor,Pin1 inh,PLK1 PBD inh,TDP1 inh,Tb PFK inh
Cc1[nH][nH]c(=O)c1C(c1ccc(O)c([N+](=O)[O-])c1)c1c(C)[nH][nH]c1=O,0,0,0,0,0,0
O=C1c2cccnc2C(=O)N1c1cccc([N+](=O)[O-])c1,0,0,0,0,-,0
O=C(CNC(=O)c1ccc(Cl)cc1)OC1CCOC1=O (stereo unspecified),0,0,0,24µM,0,0
CCc1ccc(N(CC(=O)O)S(=O)(=O)c2c(C)noc2C)cc1,0,0,0,30µM,0,0
COC(=O)/C=C/C1c2ccccc2C(OC)C1C (stereo unspecified),-,-,-,-,0[21 µM],-
CCOc1ccc(-c2nn(-c3ccccc3)cc2/C=C2\SC(=S)N(Cc3ccco3)C2=O)cc1,0,0,0,0,0,0
CCCC/C=C1/CCC(CN(C)C)C1=O (stereo unspecified),?,0,0,12µM,-,-
CCCCc1nn2c(=O)cc(COC(=O)c3ccc(NC(=O)C4CCCCC4)cc3)nc2s1,0,-,0,-,0,-
CC[C@H](C)[C@H](NC(=O)[C@H](CC(C)C)NC(=O)[C@H](CC(N)=O)NC(=O)[C@@H](NC(=O)[C@@H](N)Cc1ccc(O)cc1)[C@@H](C)CC)C(=O)N[C@@H](Cc1ccc(O)cc1)C(=O)N[C@@H](CCCN=C(N)N)C(=O)N[C@@H](CC(C)C)C(=O)N[C@@H](CCCN=C(N)N)C(=O)N[C@@H](Cc1ccc(O)cc1)C(N)=O,0,-,-,-,0,-
Cc1c(P(=S)(c2ccccc2)c2ccccc2)c2ccccc2n1C(=O)Cc1ccccc1,-,-,0,-,0,-
CN(C)c1cccc(-c2cc(N3CCC(C(N)=O)CC3)ncn2)c1,-,-,0,-,-,-
CCOC1=NN(c2ncc(C(F)(F)F)cc2Cl)C(=O)C1,0,0,0,23.8µM,-,0
c1ccc(C2Nc3cccc4cccc(c34)N2)cc1,0,0,0,26.7µM,-,0
Cc1ccc(S(=O)(=O)N2CCOCC2)cc1NC(=O)COC(=O)c1ccco1,-,-,-,0,-,-
CC1(C)SCC(C(=O)O)NC1=O (stereo unspecified),0,0,0,21µM,0,0
Cn1cc(Br)c(C(=O)n2cc(Br)cn2)n1,?,0,0,17µM,0,0
COc1ccccc1CNCC(=O)Nc1ccc(N(C)C)cc1,0,0,0,27µM,-,0
CC(=O)Nc1ccc(SCC(Cc2ccccc2)N2CCN(CC(C)C)CCC2=O)cc1 (stereo unspecified),0,-,0,-,0,-
O=Cc1c(Sc2ccccn2)nc2ccccn2c1=O,0,0,0,0,0,0
COC(=O)c1c(SC)nc2ccccc2c1OCc1ccccc1C,0,-,0,-,-,-
Cc1ccccc1NC(=O)CC1SC(=O)N(c2ccccc2)C1=O (stereo unspecified),0,0,0,11µM,0,0
COC(=O)[C@@]1(Cc2ccccc2)[C@H]2c3cc(C(=O)N4CCCC4)n(CCc4ccccn4)c3C[C@H]2CN1C(=O)c1ccccc1,-,-,-,-,0,-
COc1cc(/C=C2\C(=N)N3N=C(C)SC3=NC2=O)cc(OC)c1OCCOc1ccccc1C,?,0,0,?,-,0
Cc1cc(C(=O)N2CCCC(N3CCN(c4ccc(F)cc4)CC3)C2)c(C)o1 (stereo unspecified),?,0,0,27µM,0,0
Clc1cccc(Cl)c1C1Nc2cccc3cccc(c23)N1,0,0,0,0,0,0
SMILES,VDR inh,ASM inhibitor,Pin1 inh,PLK1 PBD inh,TDP1 inh,Tb PFK inh
COc1ccc(OC)c(NC(=S)NCC(c2cccnc2)N2CCOCC2)c1 (stereo unspecified),0,0,0,15µM,0,0
Cc1[nH]c2ccccc2c1C(c1ccccn1)N1CCCC1 (stereo unspecified),0,0,0,0,0,0
Cc1ccccc1Cn1cc(CCC(=O)NCc2cccc(Br)c2)c2ccccc21,0,-,0,-,0,-
CSc1nnc(Cn2c(=O)sc3ccccc32)n1CCc1ccccc1,0,0,0,21µM,0,0
CN(C)CC1CCC/C(=C/c2ccc(Cl)cc2)C1=O (stereo unspecified),79µM,0,0,6µM,-,-
Cc1csc(C(=O)O)c1-n1cccc1,0,0,0,0,12.6µM,0
CSc1ccc(C(c2c(C(=O)O)[nH]c3ccccc23)c2c(C(=O)O)[nH]c3ccccc23)cc1,0,?,-,11µM,-,0
COc1cccc(CNC(=O)CCS(=O)(=O)c2ccc3c(c2)CC(C)N3C(=O)C2CC2)c1 (stereo unspecified),0,0,0,21.2µM,0,0
Cc1ccccc1C(=O)OC1OC(=O)C(Cl)=C1Nc1ccc(C(=O)O)cc1 (stereo unspecified),?,0,0,3.77µM,0,0
Cc1ccc(SSc2cc(C)ccc2N)c(N)c1,6.3µM,0,0,0.34µM,0,21µM
CC(=O)Nc1ccc(OCCOc2ccc(/C=C3/C(=N)N4C=CSC4=NC3=O)cc2)cc1,?,0,0,3.4µM,0,0
O=S(=O)(NCC(c1ccco1)N1CCN(c2ccc(F)cc2)CC1)c1cc(F)ccc1F (stereo unspecified),0,-,0,-,0,-
CCS(=O)(=O)N1CC(=O)N(c2cccc(Cl)c2)C(C)(C(=O)NC2CCCCCC2)C1 (stereo unspecified),0,-,0,-,0,-
CCc1nc2nc(C)cc(Nc3ccc(Br)cc3F)n2n1,0,-,0,-,0,-
CC(=O)Oc1ccc2oc(-c3ccccc3)c(C(N)=O)c2c1,?,0,0,27µM,-,0
O=C(Nc1cc(C(F)(F)F)ccc1N1CCOCC1)c1ccccc1,0,0,0,0,0,0
CC[C@H](C)[C@H](NC(=O)[C@H](CO)NC(=O)[C@H](CC(C)C)NC(=O)[C@@H]1CCCN1C(=O)[C@@H]1CCCN1C(=O)[C@H](CC(=O)O)NC(=O)[C@@H](N)CC(=O)O)C(=O)N[C@@H](CC(=O)O)C(=O)N[C@@H](CC(C)C)C(=O)N[C@H](C(=O)N[C@@H](Cc1ccccc1)C(=O)N[C@@H](Cc1cnc[nH]1)C(=O)N[C@@H](CC(C)C)C(=O)N[C@@H](CC(C)C)C(=O)N[C@@H](CCCNC(=N)N)C(=O)N[C@H](C(=O)N[C@@H](CC(C)C)C(=O)N[C@@H](CC(C)C)C(=O)N[C@@H](CCC(=O)O)C(=O)N[C@@H](CC(C)C)C(=O)N[C@@H](C)C(=O)N[C@@H](CCCNC(=N)N)C(=O)N[C@H](C(=O)N[C@@H](CCC(N)=O)C(=O)N[C@@H](CO)C(=O)N[C@@H](CCC(N)=O)C(=O)N[C@@H](CCCNC(=N)N)C(=O)N[C@@H](CCC(=O)O)C(=O)N[C@@H](CCCNC(=N)N)C(=O)N[C@@H](C)C(=O)N[C@@H](CCC(=O)O)C(=O)N[C@@H](CCC(N)=O)C(=O)N[C@@H](CC(N)=O)C(=O)N[C@@H](CCCNC(=N)N)C(=O)N[C@H](C(=O)N[C@H](C(=O)N[C@@H](Cc1ccccc1)C(=O)N[C@@H](CC(=O)O)C(=O)N[C@@H](CO)C(=O)N[C@H](C(N)=O)C(C)C)[C@@H](C)CC)[C@@H](C)CC)[C@@H](C)O)[C@@H](C)O)[C@@H](C)O,0,-,-,-,0,-
CCCCCCCC/C=C\CCCCCCCCN,0,-,-,-,-,-
Cc1cccc(CNc2ncncc2-c2ccc3c(c2)OCO3)c1,?,-,-,-,0,-
Cc1cc(C)c2c(C)c(C(=O)N3CCC(c4nc5ccccc5s4)CC3)oc2c1,0,-,0,-,0,-
Cc1cc(=O)[nH]c(SCC(=O)Nc2nnc(SCc3ccccc3)s2)n1,0,0,0,24µM,0,0
